Results on eight compounds are retold here after PubChem BioAssay (NCI).

Holding throughout (assay): NCI-60 one-dose screen, 48 h (100 = growth as untreated, 0 = no growth, -100 = all killed)
For assay [1], the system named is HCT-15 colon. The conditions noted are these: 10 µM unless noted.
Assay [2] relates to HT29 colon. The conditions noted are these: 10 µM unless noted.
Assay [3] deals with SNB-75 CNS. The conditions noted are these: 10 µM unless noted.
In assay [4] the test system is SNB-19 CNS. The following applies: 10 µM unless noted.
Assay [5] has as its system U251 CNS. The conditions noted are these: 10 µM unless noted.
The subject of assay [6] is PC-3 prostate. The conditions noted are these: 10 µM unless noted.
In assay [7] the test system is SK-MEL-5 melanoma. The following applies: 10 µM unless noted.
Assay [8] deals with UACC-62 melanoma. The conditions noted are these: 10 µM unless noted.
In assay [9] the test system is LOX IMVI melanoma. The following applies: 10 µM unless noted.
For assay [10], the system named is SK-MEL-28 melanoma. The conditions noted are these: 10 µM unless noted.
Assay [11] deals with EKVX NSCLC. The conditions noted are these: 10 µM unless noted.
Assay [12] concerns SN12C renal. The conditions noted are these: 10 µM unless noted.
Assay [13] relates to UO-31 renal. The following applies: 10 µM unless noted.
The test system of assay [14] is TK-10 renal. The following applies: 10 µM unless noted.
For assay [15], the system named is ACHN renal. The following applies: 10 µM unless noted.
Assay [16] relates to CAKI-1 renal. The conditions noted are these: 10 µM unless noted.
Assay [17] relates to A498 renal. The conditions noted are these: 10 µM unless noted.
Assay [18] has as its system CCRF-CEM leukemia. The conditions noted are these: 10 µM unless noted.
Assay [19] concerns MOLT-4 leukemia. The following applies: 10 µM unless noted.
Assay [20] relates to SK-MEL-2 melanoma. The conditions noted are these: 10 µM.

The structures appear in SMILES notation. Compounds without any hit were thinned out: in the full panel of roughly 83,000, 20% have a hit.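 Testing used 96-well plates and a 48-hour single-concentration exposure. Example: -40 means 40% of the starting cells died.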 Unmarked numbers belong to inactive results. Calls of active or inactive are those of the source. Rule for the calls: active = growth percent below 10; inactive = the rest.

Take `O=C(NOC[C@H](O)CO)c1ccc(F)c(F)c1Nc1ccc(I)cc1F`: the growth in [1] is 53%; in assay [2], 7.15% (active); in [3] it was 59.9%; in assay [4], 49.1%; in assay [5], 38.6%; in assay [6], 92.8%. The growth in assay [7] was 42.5%; in assay [8], -10.7% (active); in assay [9] it was 23.1%; in assay [10] it was -2.06% (active); in assay [11], 57.6%; in assay [12], 49.5%. For the same compound, the growth in [13] is 24.6%; in assay [14], 41.4%; in [15] it was 47.6%; in [16], 34.3%; in assay [17] it was -19.9% (active); in assay [18] it was 83.7%.

In the case of `O=C(Cn1ccnc1)Nc1ccc(-c2nc3ccccc3s2)cc1`, the growth in [1] was 87%; in assay [2], 93.3%; in assay [3], 88.8%; in assay [4], 76.5%; in assay [5], 71.9%; in assay [6] it was 65.9%. For the same compound, the growth is 39.2% in assay [7]; 82.9% in [8]; 73.4% in assay [9]; 105% in [10]; 61.4% in assay [11]; 84.6% in assay [12]. Besides, the growth in assay [13] is 60.4%; in [14], 81.8%; in assay [15], 90.3%; in assay [16], 66.2%; in [17], 57.5%; in [18], 69.1%. Also, the growth in assay [19] is 68.1%.

On to `CCN(CC)CCNc1ccc(N=Nc2cnc3ccccc3c2)c2ccccc12`, for which the growth was -66.5% (active) in assay [1]; -90.3% (active) in assay [2]; -56.8% (active) in assay [3]; -71.7% (active) in assay [4]; -76.9% (active) in assay [5]; -83.8% (active) in [6]. The growth in assay [7] is -97.8% (active); in assay [8] it was -92.5% (active); in [9] it was -81% (active); in assay [10] it was -92.8% (active); in assay [20], -76.9% (active); in [11], -2.28% (active). The growth is -88.9% (active) in assay [12]; -79% (active) in [14]; -69.6% (active) in assay [15]; -91.5% (active) in assay [17]; -78.2% (active) in assay [18]; -49.7% (active) in assay [19].

For `Cc1cc(-c2cc(O)ccc2Cl)cc2nnc(Nc3ccc(OCCN4CCCC4)cc3)nc12`, the growth in [1] is -78.5% (active); in assay [2], -57.1% (active); in assay [3], -90.8% (active); in assay [4], -64.4% (active); in assay [5], -74.5% (active); in assay [6], -80.5% (active). Also, the growth is -84.9% (active) in [7]; -77.7% (active) in assay [8]; -63.9% (active) in [9]; -72.3% (active) in [10]; -81.1% (active) in assay [11]; -79.2% (active) in assay [12]. Besides, the growth was -87.3% (active) in assay [13]; -82.1% (active) in assay [14]; -92.7% (active) in assay [15]; -83% (active) in [16]; -68.9% (active) in [17]; -51.9% (active) in assay [18].

On to `CN(C)CCn1c(=O)c2c3cc4c(cc3n(CCN(C)C)c2c2ccc(Cl)cc21)OCO4`, for which the growth in [1] was 43.3%; in [2], 25.1%; in [3], 70.8%; in [4], 34.3%; in [5] it was 44.6%; in assay [6], 36.2%. Besides, the growth in assay [7] was 52.8%; in assay [8] it was 76.9%; in [9], -88.2% (active); in assay [10], 87%; in assay [11] it was 74%; in assay [12] it was 31.7%. The growth in assay [13] is 57.8%; in assay [14], 103%; in assay [15], 26.3%; in [16], 42.4%; in assay [17] it was 67.1%; in [18], 14.4%.

Regarding `O=C(c1ccc(F)c(F)c1Nc1ccc(I)cc1F)N1CC(O)([C@@H]2CCCCN2)C1`, the growth in [1] was 25.6%; in assay [2] it was -18.5% (active); in assay [3], 21.7%; in assay [4], 36.4%; in assay [5], 15.3%; in [6], 38.6%. For the same compound, the growth was -92.9% (active) in assay [7]; -5.75% (active) in assay [8]; -84.1% (active) in [9]; -1.76% (active) in assay [10]; 24.4% in [11]; 34% in assay [12]. Besides, the growth in assay [13] was -9.6% (active); in assay [14], 11.6%; in assay [15], 18.2%; in assay [16] it was 21.9%; in [17] it was -71.2% (active); in [18] it was 39.7%. Besides, the growth in assay [19] was 4.19% (active).

Consider `COc1cc(C2CC(c3ccc(Cl)cc3)=NN2c2ccc(Cl)cc2)cc(OC)c1OC` (stereo not drawn), for which the growth in assay [1] was 91.2%; in assay [2], 94.7%; in [3], 58.7%; in assay [4], 88.1%; in assay [5], 85.1%; in assay [6], 64.1%. Moreover, the growth was 97.9% in [7]; 77% in assay [8]; 99.8% in assay [9]; 96.1% in assay [10]; 98.8% in assay [20]; 88.4% in [12]. For the same compound, the growth in assay [13] was 77.1%; in assay [14], 98%; in assay [15], 86%; in assay [16], 82.3%; in assay [17] it was 88%; in assay [18], 84.7%. Besides, the growth in assay [19] is 67.8%.

As to `C/C=C/C=N/NC(=S)Nc1ccccc1`, the growth in [1] is 99%; in assay [2], 106%; in assay [3], 80.8%; in assay [4], 102%; in [5], 88.4%; in [6], 88.2%. Besides, the growth was 104% in assay [7]; 89.5% in assay [8]; 88.6% in assay [9]; 97.5% in [10]; 101% in assay [11]; 89.3% in [12]. The growth in [13] was 72.6%; in assay [14], 112%; in [15] it was 99.2%; in assay [16], 92.1%; in assay [17], 120%; in assay [18] it was 91.8%. Besides, the growth in assay [19] is 99.2%.
